Paper PMC5540273 (PLoS ONE, 2017)

How the values were obtained:
Details in all cases: concentration: 1 μM, replicates: in singlicate; n = 1
EPHA7 = system: EPHA7
EPHA8 = system: EPHA8
EPHB1 = system: EPHB1
EPHB2 = system: EPHB2
EPHB3 = system: EPHB3
EPHB4 = system: EPHB4
EPHB6 = system: EPHB6
ERBB2 = system: ERBB2
ERBB3 = system: ERBB3
ERBB4 = system: ERBB4
ERK1 = system: T1, ERK1
T1 construct: gene MAPK3

ERK2 = system: T2, ERK2
T2 construct: gene MAPK1

ERK3 = system: T3, ERK3
T3 construct: gene MAPK6

ERK4 = system: T4, ERK4
T4 construct: gene MAPK4

ERK5 = system: T5, ERK5
T5 construct: gene MAPK7

ERK8 = system: T6, ERK8
T6 construct: gene MAPK15

ERN1 = system: ERN1
FAK = system: T7, FAK
T7 construct: gene PTK2

FER = system: FER
FES = system: FES
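Also: KINOMEscan kinase panel screen.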

| SMILES | %Inh (EPHA7) [%] | %Inh (EPHA8) [%] | %Inh (EPHB1) [%] | %Inh (EPHB2) [%] | %Inh (EPHB3) [%] | %Inh (EPHB4) [%] | %Inh (EPHB6) [%] | %Inh (ERBB2) [%] | %Inh (ERBB3) [%] | %Inh (ERBB4) [%] | %Inh (ERK1) [%] | %Inh (ERK2) [%] | %Inh (ERK3) [%] | %Inh (ERK4) [%] | %Inh (ERK5) [%] | %Inh (ERK8) [%] | %Inh (ERN1) [%] | %Inh (FAK) [%] | %Inh (FER) [%] | %Inh (FES) [%] |
| --- | --- | --- | --- | --- | --- | --- | --- | --- | --- | --- | --- | --- | --- | --- | --- | --- | --- | --- | --- | --- |
| O=C(Nc1cccc(-c2nn3ccccc3c2-c2ccnc(Nc3cccc(C(F)(F)F)c3)n2)c1)c1c(F)cccc1F [GSK292658] | 0 | 0 | 2 | 0 | 5 | 0 | 25 | 80 | 0 | 90 | 0 | 0 | 0 | 0 | 0 | 9 | 0 | 0 | 3 | 0 |
| Cc1ccc(C)c(NC(=O)NC2CCN(c3ccnc(Nc4ccc(F)cc4)n3)C2)c1 (stereo not shown) [GSK1379720] | 0 | 0 | 0 | 16 | 8 | 6 | 24 | 43 | 11 | 47 | 35 | 0 | 0 | 12 | 0 | 0 | 3 | 0 | 2 | 0 |
| c1ccc(-c2cnc3nccnn23)cc1 [AH20685] | 0 | 5 | 0 | 0 | 1 | 0 | 1 | 0 | 0 | 0 | 8 | 0 | 0 | 0 | 0 | 0 | 0 | 0 | 0 | 11 |
| O=C(Nc1cccc(Oc2ccc3nc(NC(=O)C4CC4)cn3n2)c1)c1ccccc1C(F)(F)F | 0 | 29 | 6 | 19 | 7 | 10 | 31 | 25 | 52 | 20 | 0 | 0 | 0 | 0 | 0 | 20 | 0 | 9 | 0 | 22 |
| Nc1ncc(-c2ccc3nccc(-c4ccncc4)c3c2)cc1S(=O)(=O)N1CCOCC1 [GSK1627798] | 4 | 15 | 1 | 0 | 3 | 3 | 36 | 0 | 0 | 0 | 0 | 0 | 0 | 10 | 0 | 45 | 0 | 2 | 11 | 0 |
| NCCCC(NC(=O)c1cc(Br)c(-c2ccnc3[nH]ccc23)s1)c1ccccc1.O=C(O)C(F)(F)F.O=C(O)C(F)(F)F (stereo not shown) [GSK1287544] | 8 | 7 | 30 | 0 | 0 | 15 | 0 | 0 | 0 | 15 | 12 | 22 | 0 | 0 | 0 | 43 | 22 | 0 | 0 | 1 |
| CN(c1ccc(NC(=O)Nc2cc(C(F)(F)F)ccc2F)cc1)c1ccnc(Nc2ccc(S(N)(=O)=O)cc2)n1 [GW809893] | 97.9 | 99.9 | 97.5 | 95.7 | 50 | 95 | 98.8 | 0 | 35 | 0 | 0 | 0 | 0 | 0 | 79 | 98.6 | 5 | 98.8 | 84 | 72 |
| Nc1ncc(-c2cccnc2)c2scc(-c3ccc4c(c3)CCN4C(=O)Cc3ccccc3)c12 [GSK683281] | 19 | 26 | 21 | 9 | 12 | 2 | 98.1 | 1 | 0 | 2 | 0 | 11 | 4 | 21 | 0 | 0 | 35 | 0 | 33 | 0 |
| O=C(O)C(F)(F)F.O=C(O)C(F)(F)F.O=c1[nH]ccc2nc(N[C@@H]3CCCNC3)nc(Nc3ccc(S(=O)(=O)N4CCOCC4)cc3)c12 [GSK2177277] | 58 | 39 | 31 | 0 | 15 | 21 | 30 | 2 | 45 | 12 | 59 | 72 | 100 | 100 | 58 | 99.2 | 60 | 86 | 95.4 | 68 |
| Clc1ccc(-c2nn3ncccc3c2-c2ccnc(Nc3ccc4c(c3)OCCO4)n2)cc1 [GW829116] | 35 | 3 | 18 | 13 | 7 | 0 | 65 | 32 | 8 | 84 | 0 | 12 | 3 | 0 | 0 | 1 | 0 | 0 | 0 | 0 |
| Nc1ncnc2c1nc(-c1ccccc1)n2-c1ccccc1 [SKF-97293] | 0 | 7 | 15 | 0 | 29 | 10 | 16 | 14 | 43 | 0 | 12 | 10 | 0 | 0 | 6 | 13 | 35 | 14 | 8 | 30 |
| O=C(Nc1cccc(-c2nn3ccccc3c2-c2ccnc(Nc3cccc(F)c3)n2)c1)c1c(F)ccc(F)c1Cl [GSK357952] | 11 | 19 | 6 | 0 | 4 | 8 | 48 | 82 | 0 | 76 | 0 | 0 | 0 | 0 | 0 | 20 | 17 | 0 | 45 | 6 |
| COc1cc2c(cc1OCCN1CCNCC1)ncc1c3ccc(C#N)cc3[nH]c21 | 0 | 0 | 0 | 2 | 0 | 0 | 55 | 4 | 0 | 28 | 0 | 0 | 0 | 23 | 15 | 12 | 44 | 10 | 0 | 2 |
| CC(=O)N1CCN(c2ccc(Nc3nccc(-c4sc(C(C)C)nc4-c4cccc(NS(=O)(=O)c5cccc(Cl)c5)c4)n3)cn2)CC1 [GSK1660437] | 0 | 29 | 21 | 0 | 0 | 0 | 97.7 | 82 | 92 | 40 | 0 | 98.8 | 0 | 0 | 0 | 66 | 44 | 3 | 35 | 0 |
| Cl.c1ccc(-c2ccc3c(Nc4ccc5[nH]ncc5c4)ccnc3c2)nc1 [GW440137] | 0 | 16 | 13 | 0 | 0 | 6 | 46 | 34 | 35 | 31 | 10 | 0 | 4 | 34 | 0 | 0 | 5 | 0 | 15 | 0 |
| CNC(=O)c1ccccc1Nc1nc(Nc2ccc(N3CCOCC3)cc2)ncc1Cl.Cl [GSK1576028] | 88 | 40 | 71 | 23 | 2 | 46 | 95.2 | 79 | 0 | 93.4 | 59 | 68 | 92 | 64 | 84 | 99.5 | 78 | 100 | 97.7 | 62 |
| O=C(Nc1n[nH]c2cc(-c3ccoc3)ccc12)C1CC1 [SB-738481] | 0 | 31 | 0 | 0 | 0 | 5 | 10 | 0 | 0 | 0 | 0 | 0 | 0 | 0 | 0 | 84 | 0 | 7 | 0 | 5 |
